From PubChem BioAssay (EPA / NIEHS) come the findings set out here.

Assay [1] can be described thus: ATG_CRE_CIS: Attagene CIS-FACTORIAL HepG2 Assay for human cAMP Responsive Element (CRE) binding protein 3 (AID 2282926). The conditions noted are these: HepG2 CRE cis-reporter, Attagene multiplexed mRNA; actives raise or lower the signal. An outline of the steps: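 Induced reporter mRNA from a CRE cis element, measured in HepG2 among many multiplexed units at 24 h. Detection used RT-PCR plus capillary electrophoresis of fluorescent fragments; DMSO served as negative control.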

Assay [2] concerns the target CCAAT/enhancer-binding protein beta (Homo sapiens) (UniProt P17676). In words: ATG_C_EBP_CIS: Attagene CIS-FACTORIAL HepG2 Assay for human CCAAT/Enhancer Binding Protein (C/EBP) beta (AID 2282927). The settings on record: HepG2 Attagene cis-factorial transcription factor reporter; actives raise or lower the signal. An outline of the steps: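 Endogenous C/EBPb-driven reporter transcripts measured in transfected human HepG2 cells at 24 h via RT-PCR and capillary electrophoresis of labelled fragments. Activity fitted in both directions relative to DMSO baseline.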

A short description of assay [3]: ATG_CMV_CIS: Attagene CIS-FACTORIAL HepG2 Assay for human CMV (Internal Marker) (AID 2282928).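 Further: endpoint acts as a background internal control marker rather than a target.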 The conditions noted are these: HepG2 CMV promoter reporter, transcription factor profiling; actives raise or lower the signal. An outline of the steps: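 Fluorescence intensity of RT-PCR-derived reporter fragments, resolved by capillary electrophoresis, gives the signal. HepG2 liver cells bearing transfected cis-element reporters were treated 24 h; activity in either direction was fit relative to DMSO-treated controls.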

Assay [4] can be described thus: ATG_DR4_LXR_CIS: Attagene CIS-FACTORIAL HepG2 Assay for human Liver X Receptor (LXR), DR4 submotif (AID 2282929). The settings on record: HepG2 Attagene DR4 cis-reporter, mRNA transcription; actives raise or lower the signal. Put shortly:
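Readout: reporter transcript fluorescence after RT-PCR and capillary electrophoresis, fitted bidirectionally against DMSO controls. Human HepG2 liver cells carried transiently transfected multiplexed reporter constructs; endogenous transcription factor activity measured 24 h post-dosing.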

In assay [5] the target is Aryl hydrocarbon receptor (Homo sapiens) (UniProt P35869). In words: ATG_Ahr_CIS: Attagene CIS-FACTORIAL HepG2 Assay for human Aryl Hydrocarbon Receptor (Ahr) (AID 2282930). The conditions noted are these: HepG2 AhR cis-factorial reporter transcription; actives raise or lower the signal. An outline of the steps:
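Reporter mRNA levels, quantified by RT-PCR and fluorescent capillary electrophoresis, reflect endogenous AhR transcriptional activity in HepG2 cells carrying transfected cis-promoter reporter constructs. Readout at 24 h post-dose; gain or loss fitted against DMSO baseline.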

The nature of assay [6]: ATG_AP_1_CIS: Attagene CIS-FACTORIAL HepG2 Assay for human Activator Protein 1 (AP-1) (AID 2282931). The settings on record: HepG2 Attagene cis-factorial AP-1 reporter mRNA; actives raise or lower the signal. Put shortly: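 Reporter transcripts were measured 24 h after dosing by RT-PCR and capillary electrophoresis of fluorescent fragments. Cells: HepG2 carrying transfected cis-regulated reporter constructs reading endogenous factor activity. Gain or loss fitted against DMSO.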

Assay [7] can be described thus: ATG_AP_2_CIS: Attagene CIS-FACTORIAL HepG2 Assay for human Activator Protein 2 (AP-2) (AID 2282932). The conditions noted are these: HepG2 AP-2 cis-reporter, Attagene transcription factor profiling; actives raise or lower the signal. Put shortly:
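Endogenous transcription factor activity is reported through transfected multiplex reporter constructs in HepG2, after 24 h of compound exposure. Transcripts were quantified by RT-PCR and capillary electrophoresis of fluorescent fragments. Bidirectional fit against DMSO.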

Assay [8] is described as follows: ATG_BRE_CIS: Attagene CIS-FACTORIAL HepG2 Assay for human Bone Morphogenetic Protein (BMP) Response Element (BRE) (AID 2282933). The conditions noted are these: HepG2 BMP response element reporter, Attagene transcription factor profiling; actives raise or lower the signal. Put shortly: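 Multiplexed cis-reporter assay, HepG2, 24 h exposure. mRNA from reporter units quantified via RT-PCR/CE; DMSO baseline; bidirectional curve fit.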

Assay [9] has as its target Retinoic acid receptor alpha (Homo sapiens) (UniProt P10276). Briefly: ATG_DR5_RAR_CIS: Attagene CIS-FACTORIAL HepG2 Assay for human Retinoic Acid Receptor Alpha (RARE), DR5 submotif (AID 2282934). The conditions noted are these: HepG2 Attagene cis-factorial RARE DR5 reporter, mRNA; actives raise or lower the signal. An outline of the steps: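 Reporter transcripts from a DR5-regulated unit, measured via RT-PCR plus capillary electrophoresis, reflect endogenous RAR activity in transiently transfected human HepG2 liver cells. Exposure lasted 24 h; gain or loss of signal scored against DMSO.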

Assay [10] addresses Transcription factor E2F1 (Homo sapiens) (UniProt Q01094). Briefly: ATG_E2F_CIS: Attagene CIS-FACTORIAL HepG2 Assay for human E2F Transcription Factor 1 (AID 2282935). The conditions noted are these: HepG2 Attagene cis-reporter, E2F reporter RNA transcripts; actives raise or lower the signal. Put shortly: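 Gain or loss of reporter transcript, fitted against DMSO, reflects E2F1-driven transcription. Transiently transfected HepG2 dosed 24 h before RNA isolation. Quantified by fluorescent RT-PCR products separated by capillary electrophoresis.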

Assay [11] can be described thus: ATG_E_Box_CIS: Attagene CIS-FACTORIAL HepG2 Assay for human Enhancer Box (E-box) (AID 2282936). The settings on record: HepG2 E-box cis-reporter transcription, actives raise or lower the signal. Put shortly:
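E-box-driven reporter transcripts measured in transiently transfected HepG2 after 24 h exposure: RNA reverse-transcribed, PCR-amplified, fluorescently labelled, digested and resolved by capillary electrophoresis. Gain or loss relative to DMSO.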

Assay [12] is described as follows: ATG_M_61_CIS: Attagene CIS-FACTORIAL HepG2 Assay for M61 Transcription Factor (Internal Marker) (AID 2282937). The conditions noted are these: HepG2 Attagene CIS-FACTORIAL M61 internal marker reporter; actives raise or lower the signal. Put shortly:
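Readout: fluorescent reporter mRNA fragments resolved by capillary electrophoresis after RT-PCR. Transiently transfected human HepG2 cells carried MRTU constructs reporting endogenous TF activity; 24 h chemical exposure; gain or loss of signal fitted relative to DMSO.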

Assay [13] can be described thus: ATG_EGR_CIS: Attagene CIS-FACTORIAL HepG2 Assay for human Early Growth Response 1 (EGR1) (AID 2282938). The settings on record: HepG2 Attagene CIS-FACTORIAL EGR reporter mRNA; actives raise or lower the signal. Put shortly:
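Read-out: fluorescent reporter-mRNA fragments resolved by capillary electrophoresis after RT-PCR, 24 h post-dose in transiently transfected HepG2. Endogenous transcription-factor activity reported via cis-element-regulated reporter units; gain or loss fitted relative to DMSO.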

A short description of assay [14]: ATG_M_19_CIS: Attagene CIS-FACTORIAL HepG2 Assay for M19 Transcription Factor (Internal Marker) (AID 2282939). The conditions noted are these: HepG2 Attagene CIS-FACTORIAL M19 internal marker reporter; actives raise or lower the signal. An outline of the steps: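 Signals come from fluorescence of labelled reporter-specific PCR fragments resolved by capillary electrophoresis, following 24 h treatment of HepG2 cells transfected with cis-promoter reporter units; activity was fitted in both directions relative to DMSO.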

The nature of assay [15]: ATG_ERE_CIS: Attagene CIS-FACTORIAL HepG2 Assay for Estrogen Response Element (ERE) (AID 2282940). The settings on record: HepG2 ERE cis-reporter, Attagene RNA transcript; actives raise or lower the signal. An outline of the steps:
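Fluorescence of capillary-separated, FAM-labelled reporter cDNA fragments indicates reporter mRNA levels in HepG2 cells exposed to chemicals for 24 h. Transient transfection with cis-regulated units; data fitted in both directions against DMSO.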

Assay [16] deals with Hepatocyte nuclear factor 3-beta (Homo sapiens) (UniProt Q9Y261). Briefly: ATG_FoxA2_CIS: Attagene CIS-FACTORIAL HepG2 Assay for human Forkhead box A2 (FOXA2) (AID 2282942). The settings on record: HepG2 cis-reporter transcription factor activity, 24 h; actives raise or lower the signal. An outline of the steps: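 Readout: fluorescent reporter transcripts resolved by capillary electrophoresis after RT-PCR. Transiently transfected HepG2, 24 h compound exposure, endogenous TF activity at cis promoter elements. Gain or loss of signal fitted relative to DMSO.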
Sequence of Hepatocyte nuclear factor 3-beta (Homo sapiens) (Q9Y261 whole entry, looked up): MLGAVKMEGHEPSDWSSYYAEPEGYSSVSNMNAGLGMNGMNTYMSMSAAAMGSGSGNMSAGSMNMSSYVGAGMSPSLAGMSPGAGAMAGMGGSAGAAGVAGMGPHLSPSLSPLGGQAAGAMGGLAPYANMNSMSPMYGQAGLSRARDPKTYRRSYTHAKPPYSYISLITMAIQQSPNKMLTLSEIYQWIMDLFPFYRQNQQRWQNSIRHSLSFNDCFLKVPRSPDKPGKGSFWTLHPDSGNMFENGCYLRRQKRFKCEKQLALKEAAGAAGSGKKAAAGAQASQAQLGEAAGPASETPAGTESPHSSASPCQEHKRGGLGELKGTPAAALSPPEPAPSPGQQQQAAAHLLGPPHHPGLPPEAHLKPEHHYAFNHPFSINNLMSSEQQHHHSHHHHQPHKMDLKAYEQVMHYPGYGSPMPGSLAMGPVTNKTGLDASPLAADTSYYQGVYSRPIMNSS

Assay [17] is described as follows: ATG_FoxO_CIS: Attagene CIS-FACTORIAL HepG2 Assay for human Forkhead box O (FoxO) (AID 2282943). The conditions noted are these: HepG2 Attagene cis-reporter, FoxO element, mRNA; actives raise or lower the signal. Put shortly:
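Endogenous transcription factor activity read from multiplexed cis-promoter reporter transcripts in transiently transfected HepG2, 24 h after dosing. Reporter RNA measured via RT-PCR plus capillary electrophoresis of FAM-labeled products; gain or loss relative to DMSO.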

Assay [18] in a line: ATG_GATA_CIS: Attagene CIS-FACTORIAL HepG2 Assay for human GATA Binding Protein (AID 2282944). The settings on record: HepG2 GATA cis-element reporter, Attagene multiplex mRNA; actives raise or lower the signal. An outline of the steps:
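After transfecting HepG2 cells with multiple cis-regulated reporter units, chemicals are dosed for 24 h; isolated RNA undergoes RT-PCR and fluorescent labeling before capillary electrophoresis, with activity expressed against DMSO.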

A short description of assay [19]: ATG_GLI_CIS: Attagene CIS-FACTORIAL HepG2 Assay for human Zinc Finger Protein GLI1 (AID 2282945). The conditions noted are these: HepG2, Attagene cis-factorial reporter mRNA, GLI element; actives raise or lower the signal. Put shortly: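 Bidirectional curve fits relative to DMSO, using reporter mRNA levels from RT-PCR plus capillary electrophoresis. Cells were HepG2 transiently carrying cis-regulated reporter constructs, harvested 24 h after dosing.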

Assay [20] is described as follows: ATG_Ets_CIS: Attagene CIS-FACTORIAL HepG2 Assay for human Erythroblast Transformation Specific (ETS) (AID 2282941). The conditions noted are these: HepG2 ETS cis-reporter transcription, actives raise or lower the signal. Put shortly:
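Multiplexed reporter transcript profiling: HepG2, 24 h treatment, total RNA to cDNA, PCR, 6-FAM labelling, HpaI cut, capillary electrophoresis. Gain- or loss-of-signal fitted against DMSO.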

Active and inactive are the calls of the source. How the source made its calls: active means hit-call score of the fitted dose curve at least 0.9, where 1 is the maximum; inactive means score below 0.9.

Sequence of Transcription factor E2F1 (Homo sapiens) (Q01094 whole entry, looked up): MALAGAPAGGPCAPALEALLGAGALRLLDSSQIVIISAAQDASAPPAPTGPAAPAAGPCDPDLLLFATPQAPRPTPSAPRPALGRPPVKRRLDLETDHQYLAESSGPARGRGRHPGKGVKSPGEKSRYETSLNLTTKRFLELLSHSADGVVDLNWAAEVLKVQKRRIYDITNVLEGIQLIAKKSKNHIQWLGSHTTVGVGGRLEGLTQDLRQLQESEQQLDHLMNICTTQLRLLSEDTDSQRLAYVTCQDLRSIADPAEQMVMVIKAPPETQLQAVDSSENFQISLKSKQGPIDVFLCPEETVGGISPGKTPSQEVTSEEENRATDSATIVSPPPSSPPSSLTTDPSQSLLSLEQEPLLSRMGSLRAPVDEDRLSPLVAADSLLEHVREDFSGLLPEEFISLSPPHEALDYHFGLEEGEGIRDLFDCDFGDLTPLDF
Sequence of Aryl hydrocarbon receptor (Homo sapiens) (P35869 whole entry, looked up): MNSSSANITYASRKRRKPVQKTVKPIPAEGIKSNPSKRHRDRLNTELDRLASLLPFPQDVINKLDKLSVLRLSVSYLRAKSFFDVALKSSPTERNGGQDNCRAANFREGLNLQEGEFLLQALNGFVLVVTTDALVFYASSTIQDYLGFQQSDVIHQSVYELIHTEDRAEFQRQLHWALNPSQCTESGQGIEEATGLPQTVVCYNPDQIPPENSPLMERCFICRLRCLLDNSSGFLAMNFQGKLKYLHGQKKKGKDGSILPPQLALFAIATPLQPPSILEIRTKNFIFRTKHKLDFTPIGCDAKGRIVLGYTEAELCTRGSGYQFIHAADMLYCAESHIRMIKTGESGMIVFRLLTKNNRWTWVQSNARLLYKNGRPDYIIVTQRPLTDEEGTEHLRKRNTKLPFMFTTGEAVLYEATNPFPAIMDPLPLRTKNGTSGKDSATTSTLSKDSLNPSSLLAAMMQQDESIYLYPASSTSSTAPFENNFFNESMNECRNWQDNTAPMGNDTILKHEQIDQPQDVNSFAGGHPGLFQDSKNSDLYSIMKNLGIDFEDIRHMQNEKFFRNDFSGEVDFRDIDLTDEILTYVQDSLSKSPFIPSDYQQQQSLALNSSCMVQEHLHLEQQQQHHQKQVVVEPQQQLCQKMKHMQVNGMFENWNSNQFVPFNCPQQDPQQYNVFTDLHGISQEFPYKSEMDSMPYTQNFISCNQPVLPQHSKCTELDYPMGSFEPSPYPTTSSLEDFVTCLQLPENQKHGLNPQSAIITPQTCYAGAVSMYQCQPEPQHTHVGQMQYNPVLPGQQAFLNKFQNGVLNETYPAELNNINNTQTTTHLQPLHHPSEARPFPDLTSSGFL
Sequence of CCAAT/enhancer-binding protein beta (Homo sapiens) (P17676 whole entry, looked up, the tested form may be a part): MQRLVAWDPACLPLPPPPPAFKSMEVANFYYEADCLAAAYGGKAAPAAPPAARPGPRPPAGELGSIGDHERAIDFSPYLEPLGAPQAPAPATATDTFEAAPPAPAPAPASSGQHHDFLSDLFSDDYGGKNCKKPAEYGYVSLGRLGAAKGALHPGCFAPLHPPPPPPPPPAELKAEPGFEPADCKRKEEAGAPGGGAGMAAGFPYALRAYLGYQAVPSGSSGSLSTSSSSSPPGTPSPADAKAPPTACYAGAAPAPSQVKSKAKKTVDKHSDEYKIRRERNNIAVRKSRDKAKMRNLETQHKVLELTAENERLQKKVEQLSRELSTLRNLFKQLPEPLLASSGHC
Sequence of Retinoic acid receptor alpha (Homo sapiens) (P10276 whole entry, looked up): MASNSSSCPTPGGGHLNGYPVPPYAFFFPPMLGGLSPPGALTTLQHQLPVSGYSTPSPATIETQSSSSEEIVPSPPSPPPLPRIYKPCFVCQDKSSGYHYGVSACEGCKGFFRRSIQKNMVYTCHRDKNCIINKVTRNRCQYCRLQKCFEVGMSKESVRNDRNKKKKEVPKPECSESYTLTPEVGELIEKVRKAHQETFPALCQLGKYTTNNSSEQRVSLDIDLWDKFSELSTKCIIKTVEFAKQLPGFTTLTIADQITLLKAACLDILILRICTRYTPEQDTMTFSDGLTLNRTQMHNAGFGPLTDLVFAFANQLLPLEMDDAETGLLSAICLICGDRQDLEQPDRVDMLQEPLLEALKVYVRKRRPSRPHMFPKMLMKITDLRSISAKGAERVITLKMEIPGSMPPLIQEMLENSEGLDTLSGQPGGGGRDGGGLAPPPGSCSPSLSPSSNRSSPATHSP

For orientation: AC50 means the concentration giving half of the maximal activity seen. Regarding `C1=Cc2ccccc2C1`, the result in assay [1], in assay [2], in [3], in assay [4], in [6] and in assay [7] was inactive. Further, the result in assay [8], in assay [9], in assay [10], in assay [11], in assay [12] and in [13] was inactive. Moreover, the molecule was classed as inactive in assay [14], in assay [16], in assay [17], in [18] and in [19]. Also, the AC50 is 5.55 µM (active) in assay [5] and 44.3 µM (active) in assay [15].
As for `CC(C)c1ccc2c(C(C)C)cc(C(C)C)c(S(=O)(=O)O)c2c1`, the call in [1], in assay [2], in [3], in assay [4], in [5] and in [6] was inactive. The result in assay [7], in assay [8], in assay [9], in assay [10], in assay [11] and in assay [12] was inactive. The molecule was called inactive in assay [13], in assay [14], in assay [16], in assay [17], in assay [18] and in assay [19]. The concentration at half-maximal activity (AC50) in assay [15] is 49.7 µM (active).
In the case of `O=C(O)CCCCCCCCCC(=O)O`, the result in assay [1], in [2], in assay [3], in assay [4], in assay [5] and in assay [6] was inactive. The result in assay [7], in assay [8], in assay [9], in assay [10], in [11] and in assay [12] was inactive. The result in assay [14], in assay [20], in [16], in assay [17], in [18] and in [19] was inactive. In addition, in assay [15], the AC50 was 22 µM (active).
Take `C=CC(=O)OCC(Br)CBr` (centres undefined): the molecule was classed as inactive in [1], in assay [5], in [6], in [7], in assay [8] and in [9]. The molecule was called inactive in assay [10], in [12], in assay [14], in assay [15], in [17] and in [18]. The outcome in assay [19] was inactive. Besides, the AC50 was 180 µM (active) in assay [2]; 100 µM (active) in assay [3]; 53.4 µM (active) in assay [4]; 72.9 µM (active) in [11]; 131 µM (active) in [16].
On to `CCC(CC)C(=O)O`, for which the call in assay [1], in assay [2], in [3], in [4], in assay [5] and in assay [6] was inactive. In addition, the call in [7], in [8], in assay [9], in assay [10], in [11] and in assay [12] was inactive. Moreover, the result in [14], in assay [15], in [20], in assay [16], in assay [17] and in assay [18] was inactive. In addition, the molecule was classed as inactive in assay [19].
